From the supplement of paper PMC11732987, “Enantioselective OTUD7B fragment discovery through chemoproteomics screening and high-throughput optimisation” (Communications Chemistry, 2025)

Tests used:
Test in all cases: log2 ratio of Biotin-Ahx-Ub-VS probe labelling (fragment/DMSO); higher = less target engagement (more negative = stronger competition), active = hit call of the paper (q ≤ 0.05, log2 ratio ≤ -1)
Details in all cases: compound concentration: 200 uM; treatment time: 3 h
USP19 = molecular target: T1, USP19 (UniProt O94966)
T1 sequence (whole entry): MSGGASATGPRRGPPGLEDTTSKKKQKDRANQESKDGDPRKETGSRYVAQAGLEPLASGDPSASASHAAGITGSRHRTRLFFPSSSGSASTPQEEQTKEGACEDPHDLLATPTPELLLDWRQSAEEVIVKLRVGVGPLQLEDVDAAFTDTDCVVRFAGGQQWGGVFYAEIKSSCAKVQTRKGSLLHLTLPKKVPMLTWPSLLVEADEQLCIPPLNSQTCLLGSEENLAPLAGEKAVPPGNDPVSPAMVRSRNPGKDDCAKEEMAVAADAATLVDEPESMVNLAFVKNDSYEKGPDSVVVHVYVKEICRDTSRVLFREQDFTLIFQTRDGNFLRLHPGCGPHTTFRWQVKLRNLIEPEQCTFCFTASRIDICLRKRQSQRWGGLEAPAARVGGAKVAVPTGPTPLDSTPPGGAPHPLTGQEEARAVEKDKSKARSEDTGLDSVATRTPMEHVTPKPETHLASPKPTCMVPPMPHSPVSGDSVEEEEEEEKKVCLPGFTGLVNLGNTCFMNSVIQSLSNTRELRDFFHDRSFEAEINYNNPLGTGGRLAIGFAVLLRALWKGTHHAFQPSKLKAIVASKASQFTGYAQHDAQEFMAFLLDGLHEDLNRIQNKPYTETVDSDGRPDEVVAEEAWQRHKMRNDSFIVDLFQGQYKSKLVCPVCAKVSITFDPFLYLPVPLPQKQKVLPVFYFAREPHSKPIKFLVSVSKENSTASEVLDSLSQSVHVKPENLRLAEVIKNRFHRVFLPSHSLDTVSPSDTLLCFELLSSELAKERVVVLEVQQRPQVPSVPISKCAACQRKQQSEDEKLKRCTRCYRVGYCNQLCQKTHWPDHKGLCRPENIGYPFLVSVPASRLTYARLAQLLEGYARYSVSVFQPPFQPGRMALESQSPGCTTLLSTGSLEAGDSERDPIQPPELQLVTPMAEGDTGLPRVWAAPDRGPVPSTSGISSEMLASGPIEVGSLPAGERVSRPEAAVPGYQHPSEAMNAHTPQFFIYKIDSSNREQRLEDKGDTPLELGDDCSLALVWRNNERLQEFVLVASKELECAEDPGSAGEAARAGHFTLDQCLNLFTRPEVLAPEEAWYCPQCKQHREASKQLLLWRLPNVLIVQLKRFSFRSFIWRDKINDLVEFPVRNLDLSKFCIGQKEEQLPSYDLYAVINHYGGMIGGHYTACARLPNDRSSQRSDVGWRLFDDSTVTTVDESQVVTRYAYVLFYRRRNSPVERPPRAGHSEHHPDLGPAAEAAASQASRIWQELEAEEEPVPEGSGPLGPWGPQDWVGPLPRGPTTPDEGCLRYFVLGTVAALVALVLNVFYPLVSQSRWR
Method in brief: (§1)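 The table lists average log2 ratios of fragment over vehicle, from an unpaired t-test on global-median-normalised Spectronaut label-free quantities. Proteins with ≥2 unique peptides were used. Samples were HEK293T lysate (495 µg) treated in triplicate with fragment at 200 µM or vehicle for 3 h, then with Biotin-Ahx-Ub-VS (0.5 µM final) for 1 h, with labelled DUBs NeutrAvidin-enriched and run by diaPASEF LC-MS/MS.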

USP22 = molecular target: T2, USP22 (UniProt Q9UPT9)
T2 sequence (whole entry): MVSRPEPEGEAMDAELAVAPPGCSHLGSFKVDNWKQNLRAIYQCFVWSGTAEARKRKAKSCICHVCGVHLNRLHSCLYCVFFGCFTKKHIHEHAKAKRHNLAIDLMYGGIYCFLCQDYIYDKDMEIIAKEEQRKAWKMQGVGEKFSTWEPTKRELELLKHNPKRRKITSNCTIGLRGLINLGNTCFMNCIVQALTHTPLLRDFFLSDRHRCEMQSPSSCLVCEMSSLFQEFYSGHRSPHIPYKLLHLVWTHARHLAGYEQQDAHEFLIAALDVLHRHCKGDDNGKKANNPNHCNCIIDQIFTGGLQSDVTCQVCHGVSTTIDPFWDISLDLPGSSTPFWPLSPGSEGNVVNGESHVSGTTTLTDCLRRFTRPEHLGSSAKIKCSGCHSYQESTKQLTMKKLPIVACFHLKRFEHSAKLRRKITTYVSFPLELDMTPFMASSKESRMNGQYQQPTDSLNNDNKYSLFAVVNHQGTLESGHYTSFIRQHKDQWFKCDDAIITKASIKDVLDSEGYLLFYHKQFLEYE
Method in brief: as §1

USP24 = USP24 (UniProt Q9UPU5)
Sequence of USP24 (Q9UPU5 whole entry): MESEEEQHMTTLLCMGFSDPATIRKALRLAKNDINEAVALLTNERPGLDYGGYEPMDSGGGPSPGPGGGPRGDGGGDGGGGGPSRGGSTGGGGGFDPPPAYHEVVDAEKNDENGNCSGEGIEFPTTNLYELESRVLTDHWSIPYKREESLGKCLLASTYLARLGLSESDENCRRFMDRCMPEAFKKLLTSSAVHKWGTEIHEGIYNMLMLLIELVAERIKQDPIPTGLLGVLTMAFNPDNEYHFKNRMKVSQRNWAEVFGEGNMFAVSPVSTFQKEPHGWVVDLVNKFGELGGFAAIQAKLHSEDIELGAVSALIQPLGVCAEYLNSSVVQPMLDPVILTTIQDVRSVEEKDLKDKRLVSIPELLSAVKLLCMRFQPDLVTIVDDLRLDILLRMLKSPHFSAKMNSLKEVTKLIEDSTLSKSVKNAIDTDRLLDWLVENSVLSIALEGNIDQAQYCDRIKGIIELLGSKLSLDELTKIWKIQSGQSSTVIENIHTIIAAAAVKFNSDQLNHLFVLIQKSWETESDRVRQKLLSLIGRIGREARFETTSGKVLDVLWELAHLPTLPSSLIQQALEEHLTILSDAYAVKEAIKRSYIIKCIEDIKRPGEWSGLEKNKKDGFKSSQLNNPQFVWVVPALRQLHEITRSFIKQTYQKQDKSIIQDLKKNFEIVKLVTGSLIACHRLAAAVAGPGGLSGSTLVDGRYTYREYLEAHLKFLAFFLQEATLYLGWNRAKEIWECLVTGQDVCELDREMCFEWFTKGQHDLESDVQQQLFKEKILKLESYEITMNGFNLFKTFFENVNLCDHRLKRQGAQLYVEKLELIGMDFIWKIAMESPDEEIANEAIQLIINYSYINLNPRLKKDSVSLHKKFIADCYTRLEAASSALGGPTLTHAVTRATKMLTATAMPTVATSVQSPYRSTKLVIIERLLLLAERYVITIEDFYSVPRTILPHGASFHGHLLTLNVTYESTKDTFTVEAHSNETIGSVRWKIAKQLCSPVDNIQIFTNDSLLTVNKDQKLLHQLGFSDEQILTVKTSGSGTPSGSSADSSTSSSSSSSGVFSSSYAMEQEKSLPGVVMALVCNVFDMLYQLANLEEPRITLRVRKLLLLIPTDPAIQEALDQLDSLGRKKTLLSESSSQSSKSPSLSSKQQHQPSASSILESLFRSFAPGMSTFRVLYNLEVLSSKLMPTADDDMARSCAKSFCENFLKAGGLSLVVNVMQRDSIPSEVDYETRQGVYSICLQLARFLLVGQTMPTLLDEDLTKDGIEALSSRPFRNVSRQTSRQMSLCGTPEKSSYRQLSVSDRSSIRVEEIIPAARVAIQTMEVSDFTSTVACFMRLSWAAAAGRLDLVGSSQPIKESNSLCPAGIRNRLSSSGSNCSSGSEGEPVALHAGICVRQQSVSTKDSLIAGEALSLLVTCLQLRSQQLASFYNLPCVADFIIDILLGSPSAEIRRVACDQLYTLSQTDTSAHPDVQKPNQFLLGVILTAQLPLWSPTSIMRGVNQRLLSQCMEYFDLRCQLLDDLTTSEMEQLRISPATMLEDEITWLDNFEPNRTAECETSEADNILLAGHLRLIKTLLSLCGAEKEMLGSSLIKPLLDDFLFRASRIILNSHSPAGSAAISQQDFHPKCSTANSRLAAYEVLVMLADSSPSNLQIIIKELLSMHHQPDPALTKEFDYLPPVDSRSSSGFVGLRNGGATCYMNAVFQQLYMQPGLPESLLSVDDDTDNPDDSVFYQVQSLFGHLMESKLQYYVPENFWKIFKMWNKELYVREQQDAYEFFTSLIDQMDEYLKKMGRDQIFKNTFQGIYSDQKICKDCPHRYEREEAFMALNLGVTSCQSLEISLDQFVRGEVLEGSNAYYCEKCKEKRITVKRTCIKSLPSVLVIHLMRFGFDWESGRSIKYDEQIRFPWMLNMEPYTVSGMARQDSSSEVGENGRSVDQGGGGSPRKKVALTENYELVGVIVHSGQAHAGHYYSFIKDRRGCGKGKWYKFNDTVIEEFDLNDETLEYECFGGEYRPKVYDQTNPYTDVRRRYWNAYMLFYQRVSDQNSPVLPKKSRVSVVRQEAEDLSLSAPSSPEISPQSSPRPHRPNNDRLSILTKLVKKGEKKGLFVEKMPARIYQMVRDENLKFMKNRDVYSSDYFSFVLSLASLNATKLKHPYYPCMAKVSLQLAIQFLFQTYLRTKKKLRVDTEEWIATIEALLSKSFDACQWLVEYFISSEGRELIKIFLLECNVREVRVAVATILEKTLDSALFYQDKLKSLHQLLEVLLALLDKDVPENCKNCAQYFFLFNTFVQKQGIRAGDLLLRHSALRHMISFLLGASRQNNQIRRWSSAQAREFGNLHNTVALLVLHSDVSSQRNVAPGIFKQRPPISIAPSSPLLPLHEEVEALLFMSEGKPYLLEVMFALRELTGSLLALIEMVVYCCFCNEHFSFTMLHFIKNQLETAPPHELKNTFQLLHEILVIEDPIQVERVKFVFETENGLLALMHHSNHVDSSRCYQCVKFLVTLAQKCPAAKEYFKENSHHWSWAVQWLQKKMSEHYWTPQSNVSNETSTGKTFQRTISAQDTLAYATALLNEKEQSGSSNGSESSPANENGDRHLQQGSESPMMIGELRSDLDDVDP
Method in brief: as §1

USP25 = molecular target: T3, USP25 (UniProt Q9UHP3)
T3 sequence (whole entry): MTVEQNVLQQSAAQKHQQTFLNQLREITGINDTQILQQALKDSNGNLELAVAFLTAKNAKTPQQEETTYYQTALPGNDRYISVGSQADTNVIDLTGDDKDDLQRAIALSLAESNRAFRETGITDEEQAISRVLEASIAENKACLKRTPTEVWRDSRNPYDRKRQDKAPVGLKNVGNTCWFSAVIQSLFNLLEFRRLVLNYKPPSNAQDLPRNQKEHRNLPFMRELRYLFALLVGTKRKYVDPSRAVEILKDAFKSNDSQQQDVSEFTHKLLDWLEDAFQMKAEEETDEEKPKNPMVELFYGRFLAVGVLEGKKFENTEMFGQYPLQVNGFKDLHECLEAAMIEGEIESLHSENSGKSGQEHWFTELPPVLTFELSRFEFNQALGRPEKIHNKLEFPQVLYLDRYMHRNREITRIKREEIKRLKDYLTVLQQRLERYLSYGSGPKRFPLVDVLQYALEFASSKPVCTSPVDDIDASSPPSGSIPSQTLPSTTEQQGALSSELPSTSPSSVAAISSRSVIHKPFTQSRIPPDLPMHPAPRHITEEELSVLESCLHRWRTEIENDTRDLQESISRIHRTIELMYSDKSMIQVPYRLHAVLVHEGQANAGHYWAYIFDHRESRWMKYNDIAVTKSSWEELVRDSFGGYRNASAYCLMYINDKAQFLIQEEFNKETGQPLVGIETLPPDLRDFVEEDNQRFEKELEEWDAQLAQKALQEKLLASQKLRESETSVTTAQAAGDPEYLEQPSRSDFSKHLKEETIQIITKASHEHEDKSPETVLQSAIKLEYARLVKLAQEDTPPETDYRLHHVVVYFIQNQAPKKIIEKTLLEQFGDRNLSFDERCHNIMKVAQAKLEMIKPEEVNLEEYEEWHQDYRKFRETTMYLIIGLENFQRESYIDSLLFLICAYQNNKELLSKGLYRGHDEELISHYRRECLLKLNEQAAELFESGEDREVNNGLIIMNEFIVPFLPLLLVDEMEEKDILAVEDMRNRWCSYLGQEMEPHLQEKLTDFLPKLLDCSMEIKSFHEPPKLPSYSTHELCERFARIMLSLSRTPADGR
Method in brief: as §1

USP28 = molecular target: T4, USP28 (UniProt Q96RU2)
T4 sequence (whole entry): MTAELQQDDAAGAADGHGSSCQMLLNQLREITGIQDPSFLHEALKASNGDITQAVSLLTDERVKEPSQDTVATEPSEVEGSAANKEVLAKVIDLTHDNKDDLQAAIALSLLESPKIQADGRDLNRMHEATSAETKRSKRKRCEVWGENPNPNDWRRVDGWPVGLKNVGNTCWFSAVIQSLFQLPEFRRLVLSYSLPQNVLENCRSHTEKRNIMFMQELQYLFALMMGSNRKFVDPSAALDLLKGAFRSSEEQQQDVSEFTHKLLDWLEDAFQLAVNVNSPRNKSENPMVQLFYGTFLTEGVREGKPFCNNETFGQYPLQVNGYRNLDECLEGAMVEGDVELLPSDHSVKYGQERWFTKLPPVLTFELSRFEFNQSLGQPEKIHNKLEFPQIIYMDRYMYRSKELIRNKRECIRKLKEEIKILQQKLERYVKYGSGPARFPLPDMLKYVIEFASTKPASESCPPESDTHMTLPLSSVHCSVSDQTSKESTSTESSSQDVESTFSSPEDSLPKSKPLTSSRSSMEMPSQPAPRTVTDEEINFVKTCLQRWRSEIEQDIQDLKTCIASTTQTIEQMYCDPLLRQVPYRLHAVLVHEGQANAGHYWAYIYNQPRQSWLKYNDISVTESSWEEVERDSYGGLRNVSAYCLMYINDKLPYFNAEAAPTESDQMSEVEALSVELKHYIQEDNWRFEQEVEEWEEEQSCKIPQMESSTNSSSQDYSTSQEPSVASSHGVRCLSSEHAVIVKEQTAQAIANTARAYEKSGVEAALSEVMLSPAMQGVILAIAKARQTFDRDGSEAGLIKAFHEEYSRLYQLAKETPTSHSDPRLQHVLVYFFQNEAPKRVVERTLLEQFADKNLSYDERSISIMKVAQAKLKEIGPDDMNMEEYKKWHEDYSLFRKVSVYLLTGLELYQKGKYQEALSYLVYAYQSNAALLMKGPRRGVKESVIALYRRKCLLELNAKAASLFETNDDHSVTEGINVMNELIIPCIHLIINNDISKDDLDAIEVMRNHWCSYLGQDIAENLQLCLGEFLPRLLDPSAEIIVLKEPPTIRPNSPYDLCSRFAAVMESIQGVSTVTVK
Method in brief: as §1

Measured: log2 ratio of Biotin-Ahx-Ub-VS probe labelling

Cc1ccc2nnc(CNC(=O)CCl)n2c1
inactive: USP19 -0.0329 | USP22 -0.259 | USP24 0.0887 | USP25 0.182 | USP28 -0.241
